Results published in PubChem BioAssay.
A number with no mark means an inactive call.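 How the source made its calls: active means inhibition at or above 50% relative to wild type and mutant plate controls; inactive means inhibition below 50%.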

Experiment: loss of swimming-algae plug formation – whole organism, Chlamydomonas reinhardtii, WT vs cilia-less mutant, absorbance, 96-well, primary screen (AID 463189);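 further: 0% = wild type cc124 cells in DMSO and 100% = ciliumless bld1 mutant cells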
Conditions: Chlamydomonas reinhardtii gravitaxis, OD600 absorbance, 2 days; at 10 µM; active compounds read high

SMILES	inhibition [%]
C[N+](C)(C)CC=O	5.9
Cc1cccc(C(=O)NCN2CCN(c3ccccc3C#N)CC2)c1	0.075
CCCCN1CCC(n2c(=O)[nH]c3ccccc32)CC1	4.67
CC(=O)Oc1ccccc1C(=O)O	-5.84
CC(C)COCC(CN(Cc1ccccc1)c1ccccc1)N1CCCC1 (stereo not given)	-3.6
CN1C2CCC1CC(OC(=O)c1c[nH]c3ccccc13)C2 (stereo not given)	11.2
CSC(N)=NCCC[C@H](N)C(=O)O	9.75
CCn1cc(C(=O)O)c(=O)c2cc3c(cc21)OCO3	1.71
O=C(O)c1cccnc1C(=O)O	3.76
CNc1ncnc2c1ncn2[C@@H]1O[C@H](CO)[C@H](O)C1O (stereo not given in full)	7.79
CC(C)NCC(O)c1ccc(NS(C)(=O)=O)cc1 (stereo not given)	-0.482
O=C(O)C1=CCCNC1	5.21
NC(=O)c1ccccc1	-2.55
C[C@@]1(C2CCCC2)Cc2cc(OCC(=O)O)c(Cl)c(Cl)c2C1=O	5.71
CC(N)(Cc1ccc(O)cc1)C(=O)O (stereo not given)	1.6
CCN(CC)CCCCCCCCOC(=O)c1cc(OC)c(OC)c(OC)c1	24.5
O=C1N(c2ccccc2)c2ccccc2C1(Cc1ccncc1)Cc1ccncc1	-3.34
S=C(S)OC1CC2CC1C1CCCC21 (stereo not given)	7.66
N#Cc1c(-c2ccccc2)no[n+]1[O-]	-3.89
CNc1cc(NS(=O)(=O)c2ccc(N)cc2)nc(NC)n1	-3.79

SMILES	inhibition [%]
CC(C)NC[C@H](O)COc1ccc(CC(N)=O)cc1	-3.21
Cn1cnc2c(NC3CCCC3)ncnc21	0.556
CN1CCC2(CCN3CCc4c(oc5ccccc45)C3C2)N(C)C1=O (stereo not given)	-3.27
NCCSSCCN	6.01
CCCCCCCCCCCCCCCCOCC(COCC(F)(F)F)OP(=O)(O)OCO (stereo not given)	6.55
CN1CCC[C@H]1c1cccnc1	0.862
C[C@]12C=CC(=O)C=C1CC[C@@H]1C2=CC[C@]2(C)[C@@H](C(=O)CN3CCN(c4cc(N5CCCC5)nc(N5CCCC5)n4)CC3)CC[C@@H]12	3
NC/C=C/C(=O)O	9.04
Oc1cc2c(cc1O)C(c1ccccc1)CNCC2 (stereo not given)	-4.78
CCCCCCCC/C=C\CCCCCCCC(=O)NCCc1ccc(O)c(O)c1	-1.34
CN(C)CCCCSC(=N)N	0.024
CCCn1c(=O)c2[nH]c(-c3ccc(OCC(=O)NCCN)cc3)nc2n(CCC)c1=O	3.94
CN=C(NC#N)Nc1ccc(C2=NNC(=O)CC2C)cc1 (stereo not given)	-4.34
CCCN(CC1CC1)c1nc(C)nc(Nc2c(Cl)cc(Cl)cc2Cl)c1Cl	3.71
CCn1c(=O)[nH]c2cc(Cl)c(Cl)cc21	1.13
C#C[C@]1(O)CC[C@H]2[C@@H]3CCC4=Cc5oncc5CC4(C)[C@H]3CCC21C (stereo not given in full)	4.97
CC(C)N(CCC(=O)c1ccc2ccccc2c1)Cc1ccccc1	10.3
CC(=O)[C@]1(O)Cc2c(O)c3c(c(O)c2[C@@H](O[C@H]2C[C@H](N)[C@H](O)[C@H](C)O2)C1)C(=O)c1ccccc1C3=O	-16.2
Nc1nc(OCc2ccccc2)c2[nH]cnc2n1	0.83
CN=C(NC#N)NCCSCc1nc[nH]c1C	8.94
